Test systems include NCI-H23 lung; NCI-H226 lung; NCI-H322M lung; HOP-62 NSCLC; NCI-H460 lung; HOP-92 NSCLC; NCI-H522 lung; A549/ATCC NSCLC; 786-0 renal; COLO 205 colon.
Holding throughout (assay): NCI-60 one-dose screen, 48 h (100 = growth as untreated, 0 = no growth, -100 = all killed)
Common to all, as to conditions: 10 µM unless noted

SMILES strings stand for the structures. This is part of a sample that, as a whole, favours compounds with a hit. Of some 83,000 tested, about 20% had one in any assay.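 Single-dose data. Exposure time 48 hours. Values below 10 considered active.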 A number with no mark means an inactive call. The source made the active and inactive calls.

Consider `N#C[S-].[Au+].c1ccc(CN2[CH-]N(Cc3ccccc3)C(c3ccccc3)=C2c2ccccc2)cc1`, for which the growth was 8.69% (active) with NCI-H23 lung; 24.4% in the experiment on NCI-H226 lung; 30.3% in the experiment on NCI-H322M lung; 16% in the experiment with HOP-62 NSCLC; 4.03% (active) with NCI-H460 lung; -25% (active) in the experiment on HOP-92 NSCLC. In addition, the growth is -30.9% (active) with NCI-H522 lung, 12.8% in the experiment with A549/ATCC NSCLC and 7% (active) in the experiment on 786-0 renal.
Consider `CN1CCCCC1C(C)(O)c1ccccc1` (centres undefined), for which the growth with NCI-H23 lung is 106%; in the experiment with NCI-H226 lung it was 99.7%; in the experiment with NCI-H322M lung, 101%; with HOP-62 NSCLC it was 92.9%; with NCI-H460 lung, 107%; in the experiment on HOP-92 NSCLC, 98.6%. The growth was 89.9% in the experiment on NCI-H522 lung, 92% in the experiment on A549/ATCC NSCLC and 95.1% with 786-0 renal.
`CC(=O)O[C@H](C[C@H](C(C)C)N(C)C(=O)[C@@H](NC(=O)[C@H]1CCCCN1C)C(C)C)c1cccc(C(=O)N[C@@H](Cc2ccccc2)C[C@H](C)C(=O)O)n1`: the growth in the experiment on NCI-H23 lung was 32.6%; in the experiment with NCI-H226 lung, 61.6%; in the experiment on NCI-H322M lung, 40.7%; in the experiment on HOP-62 NSCLC it was 23%; in the experiment with NCI-H460 lung, 4.27% (active); with HOP-92 NSCLC, 54.5%. Besides, the growth with NCI-H522 lung was -12.7% (active); with A549/ATCC NSCLC, 8.55% (active); in the experiment on 786-0 renal, 13.6%.
For the compound `CC1CCCC(C[N+](C)(C)C)C1=O` (centres undefined), the growth in the experiment on NCI-H23 lung is 109%; with NCI-H226 lung, 95.4%; in the experiment with NCI-H322M lung, 77.2%; with HOP-62 NSCLC it was 106%; in the experiment with NCI-H460 lung, 117%; with HOP-92 NSCLC it was 83.8%. The growth in the experiment with NCI-H522 lung was 98.7%; in the experiment with A549/ATCC NSCLC, 104%; in the experiment on 786-0 renal, 112%.
On to `COc1ccc(/C=C\c2cc(OC)c(OC)c(OC)c2)cc1NS(=O)(=O)c1ccc(Cl)cc1`, for which the growth was 75.3% with NCI-H23 lung; 70.9% with NCI-H226 lung; 73.1% in the experiment with NCI-H322M lung; 83.9% with HOP-62 NSCLC; 84.1% with NCI-H460 lung; 37% in the experiment on HOP-92 NSCLC. For the same compound, the growth with NCI-H522 lung is 25.9%; in the experiment on A549/ATCC NSCLC it was 58.9%; in the experiment with 786-0 renal, 78%; with COLO 205 colon, 73.6%.
As to `COC(=O)[C@@H](C)C[C@H](Cc1ccccc1)NC(=O)c1csc([C@@H](C[C@H](C(C)C)N(C)C(=O)[C@@H](NC(=O)[C@H]2CCCCN2C)C2CC2)OC(C)=O)n1`, the growth in the experiment on NCI-H23 lung was 22%; in the experiment with NCI-H226 lung it was 20.5%; with NCI-H322M lung, 52.2%; with HOP-62 NSCLC it was 15.7%; in the experiment with NCI-H460 lung it was 14.1%; in the experiment with HOP-92 NSCLC, 31.3%. Also, the growth in the experiment on NCI-H522 lung is -45.5% (active); in the experiment on A549/ATCC NSCLC, 13%; in the experiment on 786-0 renal, 21.8%.
On to `COc1ccc(/C=C\c2cc(OC)c(OC)c(OC)c2)cc1NC(=O)/C=C/c1cc(OC)c(OC)c(OC)c1`, for which the growth in the experiment with NCI-H23 lung was 25.7%; with NCI-H226 lung, 46.8%; in the experiment on NCI-H322M lung it was 55.1%; in the experiment with HOP-62 NSCLC, 45.5%; in the experiment with NCI-H460 lung, 55.2%; with HOP-92 NSCLC, 55.5%. In addition, the growth was 34.3% with NCI-H522 lung, 56.6% in the experiment with A549/ATCC NSCLC and 39.9% in the experiment with 786-0 renal.
As to `CC(=O)OC1CCC2(C)C(CCC3C2CC(=O)C2(C)C3CC(Sc3ccc(N(CCCl)CCCl)cc3)C2C(C)=O)C1` (centres undefined), the growth with NCI-H23 lung is 97.3%; in the experiment on NCI-H226 lung it was 83.7%; with NCI-H322M lung, 104%; in the experiment with HOP-62 NSCLC, 108%; in the experiment on NCI-H460 lung, 32.5%; in the experiment on HOP-92 NSCLC, 109%. Moreover, the results for the growth in the experiment with NCI-H522 lung, in the experiment with A549/ATCC NSCLC and in the experiment on 786-0 renal were 83%, 55.6% and 82.6%, respectively.
As to `Nc1ccc2c(c1)Cc1cc(Br)ccc1-2`, the growth in the experiment with NCI-H23 lung is 90.5%; with NCI-H226 lung, 95.4%; with NCI-H322M lung it was 105%; in the experiment with HOP-62 NSCLC it was 101%; in the experiment with NCI-H460 lung it was 104%; in the experiment with HOP-92 NSCLC, 78%. The growth with NCI-H522 lung is 107%; in the experiment with A549/ATCC NSCLC it was 100%; with 786-0 renal it was 108%.
Turning to `O=C(c1cccc(O)c1O)c1cn(Cc2ccc(F)cc2)c2cccc(O)c12`, the growth with NCI-H23 lung is 47.8%; with NCI-H226 lung, 61.5%; in the experiment with NCI-H322M lung, 37.9%; in the experiment on HOP-62 NSCLC, 31%; with NCI-H460 lung, 11.4%; with HOP-92 NSCLC, -9.9% (active). The growth in the experiment with NCI-H522 lung was -36.5% (active); with A549/ATCC NSCLC, 30.5%; with 786-0 renal, 31.2%; with COLO 205 colon, 50.3%.
Regarding `COC(=O)[C@@H](C)C[C@H](Cc1ccccc1)NC(=O)c1csc(CC[C@H](C(C)C)N(C)C(=O)[C@@H](NC(=O)[C@H]2CCCCN2C)C(C)C)n1`, the growth in the experiment on NCI-H23 lung was 32.4%; in the experiment on NCI-H226 lung, 50.2%; in the experiment on NCI-H322M lung, 44.4%; with HOP-62 NSCLC it was 21.7%; in the experiment on NCI-H460 lung, 6.76% (active); in the experiment with HOP-92 NSCLC it was 52.8%. The growth was -12.9% (active) in the experiment with NCI-H522 lung, 19% in the experiment with A549/ATCC NSCLC, 10.9% in the experiment with 786-0 renal and -38.9% (active) in the experiment with COLO 205 colon.
For `COC(=O)[C@@H](C)C[C@H](Cc1ccccc1)NC(=O)c1nc([C@@H](C[C@H](C(C)C)N(C)C(=O)[C@@H](NC(=O)[C@H]2CC(=O)CCN2C)C(C)C)OC(C)=O)sc1C(C)C`, the growth with NCI-H23 lung was 26.5%; in the experiment with NCI-H226 lung it was -25.2% (active); in the experiment with NCI-H322M lung, 30.1%; with HOP-62 NSCLC, 15.6%; in the experiment on NCI-H460 lung, 3.43% (active); in the experiment with HOP-92 NSCLC, 34.8%. For the same compound, the growth in the experiment with NCI-H522 lung is -30.5% (active); in the experiment with A549/ATCC NSCLC, 18.7%; in the experiment with 786-0 renal it was 6.83% (active).
As to `CN(C)CCCOc1ccc2c(c1)c(C(=O)C(=O)NCCO)cn2Cc1ccccc1`, the growth in the experiment with NCI-H23 lung was 95.6%; in the experiment with NCI-H226 lung, 103%; in the experiment with NCI-H322M lung, 105%; in the experiment with HOP-62 NSCLC, 100%; with NCI-H460 lung it was 105%; in the experiment with HOP-92 NSCLC, 92.1%. Besides, the growth in the experiment with NCI-H522 lung is 99%; in the experiment with A549/ATCC NSCLC, 105%; with 786-0 renal it was 93.3%.
In the case of `COC(=O)[C@]12CCC(C)(C)C[C@H]1[C@H]1C(=O)C[C@@H]3[C@@]4(C)C[C@@]5(CC(C)(C)[C@@H]4CC[C@@]3(C)[C@]1(C)CC2)OO[C@@](C)(C(F)(F)F)O5`, the growth in the experiment with NCI-H23 lung was 89%; in the experiment with NCI-H226 lung, 86.5%; with NCI-H322M lung, 109%; in the experiment with HOP-62 NSCLC, 100%; in the experiment with NCI-H460 lung, 101%; in the experiment with HOP-92 NSCLC it was 98.8%. Also, the growth was 76.7% with NCI-H522 lung, 98% in the experiment on A549/ATCC NSCLC and 97.8% in the experiment on 786-0 renal.

Source of the values: PubChem BioAssay (NCI).
